Reference: PubChem BioAssay AID651965 (National Center for Advancing Translational Sciences (NCATS), 2013)
Out of some 340,000 compounds screened, about 6,400 (1.9%) were called active. Not shown: some 4% with an inconclusive outcome. The sample as a whole holds a higher share of actives than the screen did. A number with no mark means an inactive call. Calls follow the shape of the dose curve; as a rule, active = well fitted falling curve with a large enough effect; inconclusive = small, poorly fitted or top-dose-only effect; inactive = no such curve, though single readings can be large or run the other way.

Biological target: ATP-dependent Clp protease proteolytic subunit (Bacillus subtilis (strain 168)) (UniProt P80244)
Assay: qHTS Assay for Activators of ClpP; also: the source files actives as falling curves though it sought activators and does not explain the sign; nearly all actives have a fitted effect of over 65% in size
Conditions: purified B. subtilis ClpP, FRET peptide cleavage, 20 min; series mostly up to 57.5 µM; activity change, negative = active: at the top concentration
Summary of the method: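 FRET quenching reversal measured ClpP activation: 10 microg/mL B. subtilis ClpP at pH 8 with the FRET-FV decapeptide, read at 430 nm after 320 nm excitation. The 20-min minus 0-min signal was scaled between DMSO/no-enzyme wells and ADEP (5.8 microM final).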
Potency is read from the fitted curve at half-maximal effect.

SMILES	activity change, negative = active	Potency
Cc1ccc(Cc2c(-c3ccc(Cl)cc3)nc3c4ccccc4ccn23)cc1	49.9%	–
O=C(OCC(=O)N1CCN(C(=O)c2ccco2)CC1)c1ccc(Cl)c(Cl)c1	-1.7%	–
Cc1cc(C)cc(C(=O)NCCN2CCOCC2)c1	–	inactive
CCOC(=O)CSc1nnc(CNC(=O)c2cccs2)n1-c1ccccc1	–	10 µM (active)
O=C(Nc1ccccc1)N1CCC(C(=O)N2CCN(Cc3ccccc3)CC2)CC1	-1.62%	–
O=C(c1ccc(N2CCCC2=O)cc1)N1CCN(c2ccc(C(F)(F)F)cc2[N+](=O)[O-])CC1	0.9%	–
CCc1ccccc1NC(=O)CN1CCN(C(=O)c2cc(C3CC3)nn2-c2ccccc2)CC1	2.06%	–
O=C(/C=C/c1ccc(Cl)cc1)Nc1ccc(Br)cn1	–	25.1 µM (active)
CCOC(=O)NC(C(F)(F)F)(C(F)(F)F)P(=O)(c1ccccc1)c1ccccc1	0.601%	–
O=C1Nc2ccccc2-n2nnnc2C1N1CCN(c2cccc(C(F)(F)F)n2)CC1 (stereo unspecified)	-20%	–
O=C(NCc1ccc(F)cc1)c1ccc2nc(N3CCCCC3)sc2c1	–	35.5 µM (active)
N#Cc1ccc[n+](CC(=O)c2ccc(O)c(O)c2)c1	-0.287%	–
Cc1cc(=O)oc2cc(OC(C)C(=O)Nc3ccc(N4CCOCC4)cc3)ccc12 (stereo unspecified)	-12.2%	–
Cc1cccc(C(=O)NC(=S)N2CCN(c3ccc([N+](=O)[O-])cc3)CC2)c1	0.049%	–
Cc1ccc(C2=NN(C(=O)COc3ncnc4ccccc34)C(c3ccco3)C2)cc1 (stereo unspecified)	0.222%	–
CC(C)(C(=O)NO)c1ccccc1	-0.655%	–
CN1OC[C@@H]2CN[C@H](c3ccc(-c4ccccc4)cc3)C[C@@H]21	-2.05%	–
COc1ccccc1CNC(=O)c1ccc(NC(=O)N2CC(C)Sc3ccccc32)cc1 (stereo unspecified)	-7.1%	–
CCOC(=O)[C@]12CCCC=C1N(CCC1=CCCCC1)C(=O)[C@H](CC(=O)N1CCOCC1)C2	-2.91%	–
O=C(NCc1cccnc1)c1cc(C2CCCN(C(=O)CCCc3ccccc3)C2)on1 (stereo unspecified)	1.82%	–
Cc1ccc(Cc2c(-c3ccc(C)cc3)nc3c4ccccc4ccn23)cc1	-5.5%	–
CCCNC(=O)C1(C)CCN1C(=O)C1(c2ccccc2)CC1 (stereo unspecified)	0.909%	–
CCN1CCN(C(=O)CN(C)S(=O)(=O)c2ccc(OC)cc2)CC1	1.17%	–
CC(CCc1ccccc1)NC(=O)c1cnc(Cl)c(Cl)c1 (stereo unspecified)	-7.38%	–
CC(C)C(=O)N1CCC2(CC1)Oc1ccc(F)cc1C(=O)C21CC(c2ccccc2)=NO1 (stereo unspecified)	-6.58%	–
Cc1cc(NC(=O)CN2CCCC(C)C2)n(-c2nc3ccccc3s2)n1 (stereo unspecified)	–	17.8 µM (active)

SMILES	activity change, negative = active	Potency
COC(=O)CSc1nc(C)c2ccc(OC)cc2n1	–	25.1 µM (active)
CCN(CC)S(=O)(=O)c1ccc(NC(=O)CN(c2cccc(F)c2)S(C)(=O)=O)cc1	-3.47%	–
CC(=O)Nc1ccc(NC(=O)CN2CCCC(C)C2)c(Cl)c1 (stereo unspecified)	-3.9%	–
O=C(NCCCN1CCOCC1)c1cc(-c2ccccc2F)no1	2.03%	–
CCCCn1c(N)c(N(CCC(C)C)C(=O)c2ccc([N+](=O)[O-])o2)c(=O)[nH]c1=O	–	3.16 µM (active)
NC(c1csc(NC(=O)Nc2cccc(C(F)(F)F)c2)n1)C1CCCCC1 (stereo unspecified)	1.19%	–
COc1ccc(S(=O)(=O)NC(=O)C2(C)CCN2C(=O)COc2ccc(Cl)cc2)cc1 (stereo unspecified)	-0.2%	–
O=C(NCc1ccc(F)cc1)c1cc(C2CCCCN2C(=O)c2ccccn2)on1 (stereo unspecified)	-2.01%	–
CC(C)Oc1ccc(CN2CCC2(C)C(=O)NCc2ccc(C(F)(F)F)cc2)cc1 (stereo unspecified)	3.39%	–
CNCCCOc1cc2nc(N3CCCN(C)CC3)nc(NC3CCN(C)CC3)c2cc1OC	4.09%	–
O=C1CC2(CCCC2)Oc2ccc(Cl)cc21	4.22%	–
CC1(C)CC(=O)c2cc(C(=O)NCc3ccccc3)c(=O)[nH]c2C1	-8.46%	–
CCOC(=O)c1ccc(-n2c(CCC(=O)O)ccc2-c2ccccc2)cc1	-2.4%	–
Cc1ccc(S(=O)(=O)N2CCN(c3ccccc3)CC2)cc1C	–	17.8 µM (active)
COc1cc2c(C(=O)O)c(C)n(C)c2c2ccccc12	3.23%	–
Cc1occc1C(=O)Nc1nnc(C2CCCCC2)s1	1.56%	–
COc1ccc(Cl)cc1NC(=O)C(C)N1CCc2ccccc21 (stereo unspecified)	–	28.2 µM (active)
Cc1cc(Nc2ccc(C)c(C)c2)n2ncnc2n1	0.336%	–
O=C(CNC(=O)c1ccco1)OCC(=O)c1ccccc1	–	25.1 µM (active)
NC(=O)c1ccc(NC(=O)COC(=O)c2c3c(nc4ccccc24)/C(=C\c2ccc4c(c2)OCO4)CCC3)cc1	1.3%	–
CN1OC[C@@H]2CN(C(=O)c3ccc(-c4ccccc4)cc3)[C@H](c3ccc(-c4cccc(F)c4)cc3)C[C@@H]21	-1.14%	–
COc1ccc(C2=Nc3cc(C)ccc3OC2)cc1	–	28.2 µM (active)
CCc1nc2c(OCCc3cccc(OC)c3)cccn2c1N(C)C(=O)c1ccc(C)cc1	-1.31%	–
O=C(NCCCN1CCOCC1)c1cnn2c(-c3ccccc3)cc(-c3ccccc3)nc12	–	15.8 µM (active)
c1ccc(-c2ccnc3nc(-n4cccc4)nn23)cc1	–	1.78 µM (active)
COc1ccccc1CC(=O)Nc1ccc(F)cc1F	2.38%	–

SMILES	activity change, negative = active	Potency
C#CCNC(=O)C[C@@H]1C[C@@]2(C(=O)OCC)CCCC=C2N(Cc2ccco2)C1=O	2%	–
COc1ccc(CCNC(=O)c2ccc3c(c2)nc(C)n3-c2ccc(Br)cc2)cc1OC	-1.76%	–
O=C(Oc1cccnc1)c1cc2ccccc2oc1=O	–	28.2 µM (active)
CCOC(=O)[C@]12CCCC=C1N(Cc1cccc3ccccc13)C(=O)[C@H](CC(=O)NCC13CC4CC(CC(C4)C1)C3)C2	-3.53%	–
CN1OC[C@@H]2CN(C(=O)c3cccnc3)[C@H](c3ccc(N4CCCCC4)cc3)C[C@@H]21	-5.72%	–
Cc1ccc(CC2(C)C(=O)Nc3ccc(OC(F)(F)F)cc32)cc1 (stereo unspecified)	-1.95%	–
COCCCn1c(CCC(=O)O)ccc1-c1ccc(F)cc1	–	31.6 µM (active)
Cc1nc(C(=O)NCc2ccccc2)sc1C1(C)CC(c2cccnc2)=NO1 (stereo unspecified)	-0.0404%	–
COC(=O)c1ccc(CN2C(=O)C(Cc3ccccc3)ON=C2c2ncccc2C)o1 (stereo unspecified)	-0.769%	–
CCC(C)CN1C(=O)CN(S(C)(=O)=O)CC1(C)C(=O)Nc1ccc2c(c1)OCCO2 (stereo unspecified)	-2.44%	–
CN(C)CCCn1c(N)c(C#N)c2nc(C#N)c(C#N)nc21	-15.7%	–
COC(=O)c1ccc2nc(-c3ccc(C)cc3)c(Cc3ccc(OC)cc3C)n2c1	5.5%	–
COc1ccc2[nH]c3c(=O)n(Cc4ccco4)cnc3c2c1	–	25.1 µM (active)
CCCCNC(=O)Cn1c(SCc2cccc(Cl)c2)nc2ccncc21	-5.3%	–
O=C(N/N=C\c1ccc(Br)cc1)c1ccc(Cn2cccn2)o1	–	25.1 µM (active)
CCCOc1ccc(F)cc1-c1cc(C(=O)Nc2ccc(F)c(Cl)c2)[nH]n1	-24.4%	–
COc1cccc(C(O)c2nc(-c3ccc(C)c(C)c3)cs2)c1 (stereo unspecified)	-3%	–
Cc1cc(C)n2c(Nc3c(C)cccc3C)c(CCc3ccccc3)nc2n1	-7.95%	–
CCOC(=O)C(=Cc1ccccc1)C(=O)c1ccccc1	-0.195%	–
COc1cc2nc(N3CCCN(C)CC3)nc(NC3CC3)c2cc1OC	4.13%	–
CC1(C(=O)NS(=O)(=O)c2ccc(C#N)cc2)CCN1C(=O)c1ccc(C2CCCCC2)cc1 (stereo unspecified)	-4.45%	–
COC(=O)[C@]12CCCCC=C1N(CCC1=CCCCC1)C(=O)[C@H](CC(=O)N1CCSCC1)C2	3.9%	–
Cc1ccc(C(O)c2ncc(-c3ccccc3F)[nH]2)cc1F (stereo unspecified)	0.929%	–
COC(=O)[C@]12CCCCC=C1N(Cc1ccc(Cl)cc1Cl)C(=O)[C@H](CC(=O)NCc1cccc3ccccc13)C2	-14.3%	–
CCc1nnc(SCC(=O)Nc2cc(OC)ccc2OC)nc1CC	0.955%	–
CCOC(=O)C1=CCC(c2ccc(F)cc2)N(S(=O)(=O)c2ccc(C)cc2)C1 (stereo unspecified)	-0.256%	–

SMILES	activity change, negative = active	Potency
Cc1ccccc1N1CCN(CCCOc2ccc3c(C)cc(=O)oc3c2)CC1	–	35.5 µM (active)
CC(C)OC(=O)C(C#N)c1nc2ccccc2nc1N1CCN(Cc2ccccc2)CC1 (stereo unspecified)	-3.63%	–
CCOC(=O)c1c(-c2ccccc2)oc2ccc(OCC(N)=O)cc12	4%	–
O=C(Nc1cc(C(F)(F)F)ccc1Cl)c1nc2ccccc2nc1N1CCCCC1	0.902%	–
COC(=O)C[C@@H]1C=C[C@@H](NC(=O)c2ccc3c(c2)OCO3)[C@@H](CO)O1	-12%	–
c1ccc(-c2ccc3c(c2)NC(C2Nc4cc(-c5ccccc5)ccc4O2)O3)cc1 (stereo unspecified)	-25.4%	–
CC(=O)Nc1cccc(-c2cc3nc(NCc4cccnc4)n(C)c(=O)c3s2)c1	-19.5%	–
CCOc1ccc(CCN2C(=O)C(=O)N([C@@H](Cc3ccc(O)cc3)CN3CCC[C@H]3CN3C(=O)C(=O)NC[C@@H]3CC(C)C)C[C@@H]2Cc2ccccc2)cc1	-1.5%	–
C[N+](C)(C)CCNC(=O)c1c[nH]c2ccccc12	3.16%	–
CCCCN1CC(N2CCN(Cc3cccc(C)c3)CC2)CS1(=O)=O (stereo unspecified)	0.479%	–
O=C(CN1CCOCC1)Nc1c2c(nc3c1CCC3)CCC2	-0.252%	–
CSCCC(c1nnnn1Cc1ccccc1)N1CCN(C/C=C/c2ccccc2)CC1 (stereo unspecified)	-3.16%	–
CC1(C(=O)NS(=O)(=O)C2CC2)CCCN(C(=O)CSc2ccccc2)C1 (stereo unspecified)	1.92%	–
CCOC(=O)C1CCCN(C(=O)c2ccc(N(C)C)cc2)CC1 (stereo unspecified)	0.928%	–
O=S1(=O)CC(N2CCC(Cc3ccccc3)CC2)CN1Cc1ccccc1 (stereo unspecified)	-0.381%	–
CCc1cc(Br)ccc1NC(=O)C1CCCO1 (stereo unspecified)	0.0691%	–
CCOC(=O)N1CCN(C(=O)C(=O)Nc2sc3c(c2C#N)CC(C)(C)OC3)CC1	-0.849%	–
O=C1c2cccc(OCC(=O)N3N=C(c4cccs4)CC3c3ccc(F)cc3)c2CCN1Cc1ccccc1 (stereo unspecified)	–	15.8 µM (active)
ClC/C=C/C[n+]1ccccc1Cl	-7.68%	–
CS(=O)(=O)c1ccc(Cl)c(NC(=O)COC(=O)c2ncc(Cl)c(Cl)c2Cl)c1	–	14.1 µM (active)
CCCCCCN1CCN(C2CN(Cc3cn(Cc4ccc(F)cc4)nn3)S(=O)(=O)C2)CC1 (stereo unspecified)	-3.87%	–
C[N+]1(CC(=O)c2cccs2)CCOCC1	1.49%	–
NNC(=O)C1CCCn2c1nc1sc3c(c1c2=O)CCCC3 (stereo unspecified)	-3.47%	–
